The values below come from publication PMC3315485, “Probing the Informational and Regulatory Plasticity of a Transcription Factor DNA–Binding Domain”.

Changes are numbered by the printed parent chain.

One experiment deals with T1, MarA wild type (WQR) (Escherichia coli, UniProt P0ACH5 1-127).
T1 sequence: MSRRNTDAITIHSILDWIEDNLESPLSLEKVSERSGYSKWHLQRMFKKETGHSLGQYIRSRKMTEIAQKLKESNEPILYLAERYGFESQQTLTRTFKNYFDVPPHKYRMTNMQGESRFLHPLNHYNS
Briefly: MITOMI; MITOMI, 295 K (22 C); buffer, salt and pH not stated in the material; high values mean tight binding. Particulars: protein: ivt; label: fluorescent; dsDNA, one strand shown. In a few lines: (§1)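 Association constants were determined by MITOMI and are expressed for each site relative to the site with the highest affinity for the same protein variant. The MarA protein variants were made with the RTS E. coli HY kit by in vitro transcription and translation and labelled through addition of tRNA-lys-bodipy-fl. Testing covered 64 synthesized mar binding site variants, with fluorescence read on Genepix at 295K.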
As for ATGCCTCGTTTTGCTAAAT, the binding signal was 0.454 Ka relative to the best site of the variant.
Still for that read-out and setting: next, ATGACGCGTTTTGCTAAAT: 0.362 Ka relative to the best site of the variant.
For the sequence ATGAGGCGTTTTGCTAAAT, the binding signal was 0.283 Ka relative to the best site of the variant.
In the case of ATGGCCCGTTTTGCTAAAT, the binding signal is 0.293 Ka relative to the best site of the variant.
As for ATGAGCCGTTTTGCTAAAT, the binding signal was 0.237 Ka relative to the best site of the variant.
In the case of ATGTTTCGTTTTGCTAAAT, the binding signal was 0.217 Ka relative to the best site of the variant.
For the sequence ATGTGGCGTTTTGCTAAAT, the binding signal is 0.242 Ka relative to the best site of the variant.
On to ATGGTACGTTTTGCTAAAT, for which the binding signal was 0.294 Ka relative to the best site of the variant.
As for ATGGACCGTTTTGCTAAAT, the binding signal was 0.196 Ka relative to the best site of the variant.
In the case of ATGTATCGTTTTGCTAAAT, the binding signal was 0.282 Ka relative to the best site of the variant.
With ATGTGACGTTTTGCTAAAT, the binding signal was 0.253 Ka relative to the best site of the variant.
Consider ATGAAGCGTTTTGCTAAAT, for which the binding signal was 0.256 Ka relative to the best site of the variant.
ATGATGCGTTTTGCTAAAT: the binding signal is 0.319 Ka relative to the best site of the variant.
On the same count and under the same terms, with ATGGAACGTTTTGCTAAAT the figure was 0.299 Ka relative to the best site of the variant; with ATGCCACGTTTTGCTAAAT, 0.646 Ka relative to the best site of the variant.
Turning to ATGCGGCGTTTTGCTAAAT, the binding signal is 0.318 Ka relative to the best site of the variant.
Consider ATGAGTCGTTTTGCTAAAT, for which the binding signal was 0.239 Ka relative to the best site of the variant.
With ATGGCTCGTTTTGCTAAAT, the binding signal was 0.35 Ka relative to the best site of the variant.
ATGGTCCGTTTTGCTAAAT: the binding signal was 0.209 Ka relative to the best site of the variant.
Still for that read-out and setting: with ATGATTCGTTTTGCTAAAT the figure was 0.264 Ka relative to the best site of the variant.
Turning to ATGCACCGTTTTGCTAAAT, the binding signal is 0.261 Ka relative to the best site of the variant.
Turning to ATGCGTCGTTTTGCTAAAT, the binding signal was 0.26 Ka relative to the best site of the variant.
Regarding ATGAACCGTTTTGCTAAAT, the binding signal was 0.224 Ka relative to the best site of the variant.
Take ATGCGACGTTTTGCTAAAT: the binding signal was 0.369 Ka relative to the best site of the variant.
Still for that read-out and setting: with ATGTCCCGTTTTGCTAAAT the figure was 0.181 Ka relative to the best site of the variant; with ATGACTCGTTTTGCTAAAT, 0.378 Ka relative to the best site of the variant.
On the same count and under the same terms, with ATGTGTCGTTTTGCTAAAT the figure was 0.284 Ka relative to the best site of the variant; with ATGCTCCGTTTTGCTAAAT, 0.244 Ka relative to the best site of the variant.
Turning to ATGGGCCGTTTTGCTAAAT, the binding signal was 0.236 Ka relative to the best site of the variant.
Same read-out and setting: with ATGGGTCGTTTTGCTAAAT the figure was 0.232 Ka relative to the best site of the variant; with ATGCAACGTTTTGCTAAAT, 0.365 Ka relative to the best site of the variant.
Consider ATGTTCCGTTTTGCTAAAT, for which the binding signal was 0.197 Ka relative to the best site of the variant.

The target of another experiment is T2, MarA RQR (Escherichia coli, UniProt P0ACH5 1-127, W40R).
T2 sequence: T1 sequence with W40R
The description is as above. The following applies: protein: ivt; label: fluorescent; dsDNA, one strand shown. In a few lines: as §1
As to ATGCCTCGTTTTGCTAAAT, the binding signal was 0.232 Ka relative to the best site of the variant.
Turning to ATGACGCGTTTTGCTAAAT, the binding signal was 0.33 Ka relative to the best site of the variant.
Still for that read-out and setting: next, ATGAGGCGTTTTGCTAAAT: 0.103 Ka relative to the best site of the variant; ATGGCCCGTTTTGCTAAAT: 0.811 Ka relative to the best site of the variant; ATGAGCCGTTTTGCTAAAT: 0.107 Ka relative to the best site of the variant.
For ATGTTTCGTTTTGCTAAAT, the binding signal was 0.214 Ka relative to the best site of the variant.
As to ATGTGGCGTTTTGCTAAAT, the binding signal is 0.105 Ka relative to the best site of the variant.
Regarding ATGGTACGTTTTGCTAAAT, the binding signal was 0.124 Ka relative to the best site of the variant.
As for ATGGACCGTTTTGCTAAAT, the binding signal was 0.106 Ka relative to the best site of the variant.
As to ATGTATCGTTTTGCTAAAT, the binding signal is 0.121 Ka relative to the best site of the variant.
Same read-out and setting: with ATGTGACGTTTTGCTAAAT the figure was 0.11 Ka relative to the best site of the variant.
On the same count and under the same terms, with ATGAAGCGTTTTGCTAAAT the figure was 0.0942 Ka relative to the best site of the variant; with ATGATGCGTTTTGCTAAAT, 0.106 Ka relative to the best site of the variant.
As for ATGGAACGTTTTGCTAAAT, the binding signal is 0.208 Ka relative to the best site of the variant.
With ATGCCACGTTTTGCTAAAT, the binding signal is 0.243 Ka relative to the best site of the variant.
As for ATGCGGCGTTTTGCTAAAT, the binding signal is 0.0951 Ka relative to the best site of the variant.
Consider ATGAGTCGTTTTGCTAAAT, for which the binding signal was 0.136 Ka relative to the best site of the variant.
Turning to ATGGCTCGTTTTGCTAAAT, the binding signal was 0.759 Ka relative to the best site of the variant.
Regarding ATGGTCCGTTTTGCTAAAT, the binding signal is 0.18 Ka relative to the best site of the variant.
Turning to ATGATTCGTTTTGCTAAAT, the binding signal was 0.122 Ka relative to the best site of the variant.
As for ATGCACCGTTTTGCTAAAT, the binding signal is 0.132 Ka relative to the best site of the variant.
For the sequence ATGCGTCGTTTTGCTAAAT, the binding signal is 0.144 Ka relative to the best site of the variant.
On to ATGAACCGTTTTGCTAAAT, for which the binding signal is 0.104 Ka relative to the best site of the variant.
On to ATGCGACGTTTTGCTAAAT, for which the binding signal was 0.148 Ka relative to the best site of the variant.
Same read-out and setting: next, ATGTCCCGTTTTGCTAAAT: 1 Ka relative to the best site of the variant.
For the sequence ATGACTCGTTTTGCTAAAT, the binding signal is 0.586 Ka relative to the best site of the variant.
Still for that read-out and setting: with ATGTGTCGTTTTGCTAAAT the figure was 0.132 Ka relative to the best site of the variant; with ATGCTCCGTTTTGCTAAAT, 0.108 Ka relative to the best site of the variant.
ATGGGCCGTTTTGCTAAAT: the binding signal was 0.147 Ka relative to the best site of the variant.
As for ATGGGTCGTTTTGCTAAAT, the binding signal is 0.141 Ka relative to the best site of the variant.
